Rows were chosen to be rich in hits. Some 3.4% of all compounds tested hit in one or more screens of this group.
ssDAF12 agonist – activates DAF-12 receptor from parasite S. stercoralis | HEK293 ssDAF-12/GRIP1 lit1-tk-luc reporter, luminescence; % of 3 µM dafachronic acid response | activation, % at 6.8 µM | 370,000 compounds, 1% hits;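 active = activation above the mean over all tested compounds plus 3 SD, cut at about 0.9% in these data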;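 note: 0% = DMSO-only wells and 100% = 3 µM delta7-dafachronic acid wells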
hcDAF12 agonist – H. contortus DAF-12 activation, primary screen. AID 652067. activation, % at 6.8 µM. 370,000 compounds, 1.4% hits. HEK293 hcDAF-12 lit1-tk-luc reporter, luminescence; 0% DMSO, 100% Δ7-dafachronic acid;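 active = activation above the mean of all tested compounds plus 3 SD, cut at about 5.5% in these data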;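 note: 100% = response to 3 µM Δ7-dafachronic acid high control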
NF-kB neuron act – raises NF-kB expression in human neuronal cells. NF-kB reporter expression; stronger effect = higher value. fold change at 12.5 µM. 190,000 compounds, 1.6% hits; in the data active = fold change above about 3.3
hgDAF-12 ag – agonists of H. glycines DAF-12 nuclear receptor | HEK293 GAL4-hgDAF12 UAS-luciferase reporter, agonist luminescence; normalized to butyrate control | activation, % at 6.8 µM | 370,000 compounds, 1.8% hits | AID 687014;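 active = activation above a cutoff set at the mean of all screened compounds plus 3 SD, cut at about 10% in these data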;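 note: 0% = DMSO wells and 100% = sodium butyrate wells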
APP 5'UTR act – activates APP 5'UTR luciferase reporter; activation, % at 2 µM; 190,000 compounds, 1% hits; SH-SY5Y APP 5'UTR luciferase reporter, luminescence; zero percent = DMSO vehicle wells;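 active = activation above a set limit, based on mean plus 3 SD of controls, cut at about 140% in these data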
The depositor's hits bear a star; x = not tested or not shown.

SMILES	ssDAF12 agonist	hcDAF12 agonist	NF-kB neuron act	hgDAF-12 ag	APP 5'UTR act
COc1cccc(C(=O)Nc2ccncc2)c1OC	-1	-1	x	-1	x
Cc1ccc(NC(=O)C2CC(=O)Nc3nncn32)cc1 (stereo not drawn)	8.3*	2	1.2	3	16
Cc1cnc(-c2nnc(N(C)C(=O)c3cccnc3)s2)cn1	0	0	1.2	0	6
Brc1ccc(-c2ccccc2)cc1	-1	1	x	-4	x
Cn1c(=O)c2c(nc(CN3CCN(CCO)CC3)n2Cc2cccc3ccccc23)n(C)c1=O	-1	-1	4.3*	-4	-9
Cc1ccccc1C(=O)Nc1cccc(NC(=O)Cn2cnc3c(=O)n(C)c(=O)n(C)c32)c1	x	x	5.4*	x	-13
CCC(=O)c1ccc(OCc2ccc(C#N)cc2)cc1	0	0	1.6	12*	12
CCC[C@H]1[C@@H](NC(=O)c2cccc(C)c2)CC[C@@]23CCCN2C(=O)CCC[C@@H]13	-2	-2	x	-3	x
CCOC(=O)c1sc(=NC(=O)c2cccc(C)c2)n(C)c1C	-1	2	3.5*	7	162*
Cc1cc(C)c(O)c(-c2cc(C(=O)Nc3cccnc3)[nH]n2)c1	-2	-3	x	1	x
O=C(CN1CCN(c2nc(-c3ccccc3)cs2)CC1)Nc1ccc(F)cc1F	-1	-3	x	-1	x
C/C(O)=C\c1nc2ccccc2oc1=O	-1	0	3.6*	-1	-1
COC(=O)CSc1nnc(-c2cccs2)o1	-1	-1	x	3	x
O=C(Nc1ccccc1)OCCOc1ccccc1	-1	2	4.5*	12*	88
O=C(Nc1cccnc1)c1ccc([N+](=O)[O-])o1	-1	1	x	-3	x
COc1cc(Cl)c(C)cc1NC(=O)c1cccc(OC)c1OC	-1	0	1.2	11*	56
c1ccc(SCCCCNC2CCCC2)cc1	1.7*	1	1.1	1	23
CCOC(=O)C(=O)N(CC)C1CCS(=O)(=O)C1 (stereo not drawn)	1.2*	5	x	-1	x
CCOC(=O)CC[C@H]1CC[C@]2(CCCN(C(=O)C(C)(C)C)C2)O1	0	1	x	0	x
CCOC(=O)/C(=C\c1ccc(OC)c(OC)c1)C(=O)c1cccnc1	-1	0	x	-1	x
Cn1c(/C(C#N)=C(\O)c2cccc(F)c2)nc2ccccc21	1.4*	4	x	3	x
Cc1ccc(S/C=C\C(=O)c2ccccc2)cc1	-1	2	10*	1	144*
COc1ccccc1Cn1c(/C=C/c2ccccc2)nc2ccccc21	-1	2	2	8	38
Cc1nc(SCC(=O)c2cc3ccccc3oc2=O)c(C#N)c(C)c1C(=O)Nc1ccccc1	1.1*	1	0.99	2	5
COC(=O)[C@]12C[C@H](CC(=O)NCc3ccc(OC)c(OC)c3)C(=O)N(Cc3ccco3)C1=C[C@H](C(C)(C)C)O[C@@H]2C	-1	-1	x	0	x
SMILES	ssDAF12 agonist	hcDAF12 agonist	NF-kB neuron act	hgDAF-12 ag	APP 5'UTR act
COC(=O)C1CN(Cc2cn(Cc3ccc(Cl)cc3)nn2)CCS(=O)(=O)N1Cc1ccc(OC)cc1 (stereo not drawn)	-2	-2	x	-3	x
COCC1CCN(C(=O)c2cc(COc3cc(C)c(Cl)c(C)c3)on2)C1 (stereo not drawn)	0	6.3*	x	9	x
COc1ccccc1C(=O)N(Cc1ccccn1)CC1CCCO1 (stereo not drawn)	-1	-1	x	2	x
COc1ccc(-c2nnc3ccc(SCC(=O)Nc4nccs4)nn23)cc1OC	-2	-2	1.1	0	-5
Cc1cc(C)nc(/N=C2\NC(=O)CC(C(=O)O)N2c2ccc(Cl)cc2)n1 (stereo not drawn)	-1	0	1.3	1	-5
Cc1ccc2oc(-c3ccc(C)c(NC(=O)Cc4cccs4)c3)nc2c1	0	0	1.1	1	11
CNc1cnc(-c2ccc(F)c(F)c2F)cn1	0	2	x	12*	x
C/C(=N\NC(=O)c1c[nH]c2ccccc12)c1ccc(C)o1	2.7*	5.7*	1.4	6	29
OCCc1ccc(NCCc2cccs2)cc1	-1	5	x	11*	x
Cc1occc1C(=O)N/N=C/C=C/c1ccc(N(C)C)cc1	0	2	x	12*	x
CCCCN(C)c1nc(C)nc2c1nnn2Cc1ccccc1	-2	-3	x	0	x
